Measurements from PubChem BioAssay (NCI).
About 83,000 compounds went through this panel and 20% of them were active in at least one assay; those are over-represented in the sample as a whole.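 For each line, cells grew in 96-well plates with the test compound present at a single concentration for 48 hours.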 Unmarked numbers belong to inactive results. Active and inactive are the calls of the source. The calls were made as follows: active = growth percent below 10; inactive = the rest.

How the values were obtained:
Experiment in all cases: NCI-60 one-dose screen, 48 h (100 = growth as untreated, 0 = no growth, -100 = all killed)
Details in all cases: 10 µM unless noted
[1] = tested on: SK-MEL-2 melanoma
[2] = tested on: EKVX NSCLC
[3] = tested on: SN12C renal
[4] = tested on: UO-31 renal
[5] = tested on: TK-10 renal
[6] = tested on: ACHN renal
[7] = tested on: A498 renal
[8] = tested on: CCRF-CEM leukemia
[9] = tested on: MOLT-4 leukemia
[10] = tested on: SR leukemia
[11] = tested on: RPMI-8226 leukemia
[12] = tested on: OVCAR-8 ovarian
[13] = tested on: OVCAR-5 ovarian
[14] = tested on: OVCAR-4 ovarian
[15] = tested on: SK-OV-3 ovarian
[16] = tested on: IGROV1 ovarian
[17] = tested on: OVCAR-3 ovarian
[18] = tested on: HS 578T breast
[19] = tested on: NCI/ADR-RES ovarian
[20] = tested on: CAKI-1 renal

Row | Structure (SMILES) | growth [1] | growth [2] | growth [3] | growth [4] | growth [5] | growth [6] | growth [7] | growth [8] | growth [9] | growth [10] | growth [11] | growth [12] | growth [13] | growth [14] | growth [15] | growth [16] | growth [17] | growth [18] | growth [19] | growth [20]
1 | COc1cc(C2NC(c3cc(OC)c(OC)c(OC)c3)C(C#N)(C#N)C2(C#N)C#N)cc(OC)c1OC (stereo not given) | 101% | 97.6% | 100% | 83.8% | 103% | 97.7% | 107% | 136% | 96.8% | 118% | 102% | 106% | 96.4% | 100% | 102% | 106% | 110% | 89.2% |  | 
2 | COc1cccc(C(Cc2ccccc2)Nc2ccccc2)c1OC (stereo not given) | 83% | 96.1% | 103% | 85.4% | 96.7% | 106% | 90% | 87.5% | 78.6% | 102% | 89.7% | 99% | 103% | 98.1% | 91.3% | 86.8% | 98.4% | 106% | 98.2% | 
3 | O=S(=O)(c1ccc(N/N=C\c2ccccc2)cc1)c1ccc(N/N=C/c2ccccc2)cc1 | 76.5% | 73.7% | 64.9% | 88.3% | 59.4% | 57.4% |  | 88.7% | 82.4% |  | 85.6% | 30.3% | 84.7% | 44.7% | 74% | 72.1% | 72.2% |  | 53.1% | 67.7%
4 | O=C(CN1CCOCC1)Nc1ccc2ncnc(Nc3ccc(OCc4cccc(F)c4)c(Cl)c3)c2c1 | 88.1% | 25.1% | 48.1% | 30.7% | 37.8% | 24.5% | 28% | 66.7% | 47.9% | 64.3% | 44.7% | 63.1% | 69.2% | 72% | 6.86% (active) | 23.2% | 58% | 100% | 44.7% | 
5 | C=C(C)[C@@H]1CC[C@]2(C(=O)N3CCN(C)CC3)CC[C@]3(C)[C@H](CC[C@@H]4[C@@]5(C)CCC(=O)C(C)(C)[C@@H]5CC[C@]43C)[C@@H]12 | 92.1% | 96.3% | 75.7% | 66.7% | 102% | 77.4% |  |  | 51.6% | -12.1% (active) | 78.1% | 87.1% | 92.5% | 83.5% | 104% | 89.2% | 74% | 95.3% |  | 93.5%
6 | Cn1c(COC(=O)NCCc2ccccn2)nc2c(N3CCOCC3)nc(Cl)nc21 | 26.7% | 14.9% | -41.5% (active) | -99.3% (active) | -72.2% (active) | -100% (active) | 51.9% | -9.98% (active) | 0.583% (active) | 3.5% (active) | -22.7% (active) | 4.96% (active) | -65% (active) | -59.3% (active) | 90.3% | -92.3% (active) | -88% (active) | -25% (active) | 18.9% | 
7 | CCOC(=O)N1CCc2c(sc3nc4nc[nH]n4c(=O)c23)C1 | 96.6% | 92.4% | 97.3% | 81.9% | 105% | 103% | 82.3% | 97.8% | 100% | 101% | 98.2% | 103% | 110% | 109% | 96.7% | 91.4% | 105% | 95.8% | 97% | 
8 | O=C(Nc1ccc(Nc2ncccn2)cc1)NC1C=c2ccccc2=CC1 (stereo not given) | 102% | 106% | 92.5% | 80.5% | 112% | 105% | 96.9% | 90% | 87.5% | 98.1% | 100% | 98.1% | 108% | 111% | 106% | 106% | 107% | 100% |  | 
9 | CCCC1C(C(=O)OCC)=C(N)Oc2cc(O)ccc21 (stereo not given) | 99% | 80.6% | 103% | 70.7% | 105% | 94.1% | 109% | 99.7% | 89% | 90.1% | 98.5% | 107% | 108% | 89.3% | 88.3% | 76.4% | 96.6% | 101% | 94.3% | 
10 | C[C@H]1[C@H](C)CC[C@]2(CO)CC[C@]3(C)C(=CC[C@@H]4[C@@]5(C)Cc6c([nH]c7ccccc67)C(C)(C)[C@@H]5CC[C@]43C)[C@H]12 | 85.2% | 75.5% | 55.6% | 74.3% | 86.3% | 60.8% |  |  | 67% | 75.8% | 83.7% | 77% | 116% | 89.8% | 96.9% | 88.8% | 87.4% | 74.6% | 90.6% | 73.2%
11 | COC(=O)Nc1ccc(NC(=O)OC)cc1 | 88.5% | 103% | 104% | 87.6% | 94.4% | 115% | 97.2% | 68.1% | 100% | 105% | 89.4% | 94.6% | 114% | 112% | 90.9% | 120% | 111% | 102% | 104% | 
12 | CS(=O)(=O)OCCN(CCOS(C)(=O)=O)c1ccc(/C=N/Nc2ccc([N+](=O)[O-])cc2[N+](=O)[O-])cc1 | 118% | 81.7% | 77.6% | 88.9% | 112% | 84.6% |  | 55.5% | 88.4% |  | 82.3% | 76.4% | 97.8% | 93.1% | 101% | 72% |  |  | 73% | 70.4%
13 | Cc1cc(C)c(C=O)c(C)c1 | 106% | 101% | 103% | 86.3% | 103% | 108% | 102% | 78.6% | 85% | 105% | 89.8% | 94.2% | 98.5% | 108% | 74.7% | 111% | 107% | 104% | 107% | 
14 | CO[C@@H]1[C@H](N(C)C(=O)c2ccccc2)C[C@@H]2O[C@]1(C)n1c3ccccc3c3c4c(c5c6ccccc6n2c5c31)C(=O)NC4=O | 55.1% | 27.9% | 33.4% | -35.6% (active) | -20.3% (active) | 35.4% |  | 44.5% | 32.8% |  | 67.1% | 54% | 57% |  |  | 7.2% (active) | 46.7% | 20.5% | 42.9% | -10.8% (active)
15 | CN(C)CCCn1c2c(c3ccc(-c4ccn[nH]4)cc3c1=O)C(=O)c1ccccc1-2 | 121% | 34.2% | 5.41% (active) | 25.5% | 54.4% | -28.9% (active) | 52.4% | 0.484% (active) | -0.72% (active) | -1.12% (active) | -0.979% (active) | 23.7% | 59.2% | 77.9% | 23.5% | 41.2% | 66.9% | 68.6% | 50.3% | 
16 | CNC(=O)Nc1ccc(-c2nc(N3CCOCC3)nc3c2cnn3C2CCOCC2)cc1 | -23.8% (active) | -24.3% (active) | 7.06% (active) | -23.5% (active) | -38% (active) | 4.27% (active) |  | 23.8% | 11.9% |  | 8.13% (active) | 0.163% (active) | 1.59% (active) |  |  | -27.6% (active) | 1.45% (active) | -24.9% (active) | 4.44% (active) | -19.3% (active)
17 | Cc1c(C(=O)NO)sc2ncnc(Nc3ccc(NC(=S)Nc4ccccc4)cc3)c12 | 104% | 93.6% | 101% | 85.1% | 106% | 105% |  |  | 111% | 110% |  | 103% | 103% | 105% | 121% | 112% | 111% | 105% | 99.6% | 96.6%
